GPR151 activ: activators of human GPR151; Q8TDV0; 650,000 tested, 1% active; PathHunter beta-arrestin GPR151 cells, luminescence; activation, % at 11.2 µM; in the data active = activation above about 4.9%
FBW7 activator: activators of human E3 ligase FBW7; AlphaScreen FBW7–phospho-cyclin E peptide binding, activator screen; normalized activity (activation), % at 26.1 µM; 650,000 tested, 0.13% active; AID 1259310; in the data active = normalized activity above about 1.9%;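 note: purified mutant Fbw7 with reduced substrate affinity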
MITF inh: inhibitors of human MITF; 650,000 tested, 0.91% active; AlphaScreen MITF homodimerization, bead proximity signal; inhibition, % at 2.6 µM; O75030; in the data active = inhibition above about 50%
Target sequence (O75030 whole entry, looked up): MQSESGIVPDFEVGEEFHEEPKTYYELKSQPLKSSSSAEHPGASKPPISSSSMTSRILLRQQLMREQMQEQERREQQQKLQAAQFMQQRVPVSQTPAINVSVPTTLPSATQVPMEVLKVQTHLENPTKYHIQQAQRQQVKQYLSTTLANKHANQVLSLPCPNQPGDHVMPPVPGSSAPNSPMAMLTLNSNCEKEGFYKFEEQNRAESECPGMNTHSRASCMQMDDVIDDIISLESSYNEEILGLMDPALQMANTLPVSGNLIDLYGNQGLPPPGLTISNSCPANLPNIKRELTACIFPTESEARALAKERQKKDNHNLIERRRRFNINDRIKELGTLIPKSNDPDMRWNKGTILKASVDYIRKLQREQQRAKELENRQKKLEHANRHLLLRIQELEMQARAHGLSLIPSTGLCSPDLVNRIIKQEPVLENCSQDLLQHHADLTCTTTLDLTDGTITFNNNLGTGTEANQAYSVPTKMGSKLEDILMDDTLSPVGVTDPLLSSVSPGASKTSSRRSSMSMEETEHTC
TEAD-YAP inh: TEAD-YAP interaction inhibition. HEK-TIYL cells, TEAD-Gal4/YAP UAS-luciferase luminescence. AID 1259422. inhibition, % at 9.12 µM. 640,000 tested, 1.4% active; in the data active = inhibition above about 32%
MITF confirm: human MITF inhibition, confirmation. AID 1259372. 4,700 tested, 16% active. AlphaScreen MITF homodimerization, biotin/His-MITF beads. inhibition, % at 2.6 µM. shares compounds with MITF inh;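 active = inhibition above a cutoff derived from the DMSO control wells, cut at about 28% in these data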;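 note: inhibitors lower the bead chemiluminescence by keeping MITF from dimerizing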
AlphaScreen DR: optically interferes with AlphaScreen signal in dose response | shares compounds with MITF inh | AlphaScreen optical interference counterscreen, cell-free | IC50, µM | 480 tested, 6% active | AID 1259373; call rule not given here
AS interf ctr: counter-screen: compounds optically interfering with AlphaScreen; inhibition, % at 2.6 µM; LysRS AlphaScreen counterscreen, signal interference, triplicate; AID 1259376; 4,700 tested, 7.6% active; shares compounds with MITF inh;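 active = inhibition above a cutoff derived from the DMSO control wells, cut at about 30% in these data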
Large screens that a line does not name were inactive (follow-up assays come after a bar, where shown). Shown are actives, neighbours in structure and some others; about 3.5% of the full set was active somewhere.

COc1cccc(CN2CCN(C(C)C)CC2)c1OC	MITF inh 68.7 | MITF confirm inactive | AS interf ctr inactive
O=C(Cc1ccccc1)N1CCN(C2CC3CCC2C3)CC1 (configuration not stated)	none
CCC(C)N1CCN(Cc2cccc(C)c2)CC1 (configuration not stated)	none
COc1ccc(CN2CCN(Cc3ccccc3Br)CC2)cc1Br	MITF inh 74.9 | MITF confirm inactive | AS interf ctr inactive
COc1ccc(CN2CCN(Cc3ccccc3)CC2)c(OC)c1	MITF inh 67.0 | MITF confirm inactive | AS interf ctr inactive
CCOc1cc(CN2CCN(Cc3ccccc3)CC2)ccc1O	MITF inh 55.8 | MITF confirm inactive | AS interf ctr inactive
COc1ccc(OCC#CCN2CCNCC2)cc1	MITF inh 59.3 | MITF confirm inactive | AS interf ctr inactive
Cc1ccccc1CN1CCN(C(C)C)CC1	MITF inh 77.7 | MITF confirm inactive | AS interf ctr inactive
CCOc1cc(CN2CCN(c3ccccc3F)CC2)ccc1O	none
CCOC(=O)c1c(CN2CCCC2)n(Cc2ccccc2)c2cc(Br)c(O)cc12	none
CN1CCN(Cc2c(F)cccc2F)CC1	MITF inh 62.2 | MITF confirm inactive | AS interf ctr inactive
CCC(C)N1CCN(Cc2ccccc2)CC1 (configuration not stated)	MITF inh 65.7 | MITF confirm inactive | AS interf ctr inactive
CCC(CC)N1CCN(Cc2ccc(OC)c(OC)c2)CC1	MITF inh 69.0 | MITF confirm inactive | AS interf ctr inactive
CC(=O)c1ccc(N2CCN(Cc3cccc(C)c3)CC2)cc1	none
C[N+]1(C)CCC(OC(=O)C(c2ccccc2)c2ccccc2)CC1	none
COc1ccccc1CN1CCN(Cc2ccccc2OC)CC1	MITF inh 75.2 | MITF confirm inactive | AS interf ctr inactive
N#CCCn1cc(C=O)c(-c2ccccc2)n1	none
O=[N+]([O-])c1c(Br)ccc2c1no[n+]2[O-]	MITF inh 90.5 | MITF confirm 79.9 | AlphaScreen DR inactive | AS interf ctr inactive
CCOC(=O)C1=C(C)OC(N)=C(C#N)C12C(=O)N(CC(N)=O)c1ccccc12 (configuration not stated)	none
Fc1cccc(CN2CCN(Cc3ccc4c(c3)OCO4)CC2)c1	MITF inh 56.1 | MITF confirm inactive | AS interf ctr inactive
CCn1ccnc1CN1CCCC(C(=O)c2ccc(C(C)(C)C)cc2)C1 (configuration not stated)	none
CCc1ccc(CN2CCN(Cc3ccccc3Cl)CC2)cc1	MITF inh 67.6 | MITF confirm inactive | AS interf ctr inactive
C[C@H](O)[C@H]1NC(=O)[C@H]2CN(Cc3ccncc3)CCN2C1=O	none
COc1cc(CN2CCNCC2)cc2c1OCO2	none
COc1ccc(CN2CCN(C)CC2)cc1Br	MITF inh 72.8 | MITF confirm inactive | AS interf ctr inactive
O=C(c1ccccc1)N(c1ccccn1)C1CN2CCC1CC2 (configuration not stated)	none
CC1(C)C(c2ccccn2)=[N+]([O-])C(c2cccnc2)N1O (configuration not stated)	none
COc1ccc(OC)c(CN2CCN(C(C)C)CC2)c1	MITF inh 71.7 | MITF confirm inactive | AS interf ctr inactive
CN(CC(=O)c1ccccc1F)C1CCCCC1	none
CCOc1cc(CN2CCN(C(CC)CC)CC2)ccc1OC	MITF inh 77.7 | MITF confirm inactive | AS interf ctr inactive
CN(C)C(=O)Oc1ccc2c(c1)O/C(=C\c1ccc(Br)cc1)C2=O	none
O=c1oc2ccccc2c(O)c1C(c1cc(Cl)cc([N+](=O)[O-])c1O)c1c(O)c2ccccc2oc1=O	none
COc1ccccc1CN1CCN(Cc2ccccc2Cl)CC1	MITF inh 81.6 | MITF confirm inactive | AS interf ctr inactive
CN1CCC2(C1)Oc1ccccc1O2	MITF inh 55.1 | MITF confirm inactive | AS interf ctr inactive
CCN1CCN(Cc2c(Cl)cccc2Cl)CC1	MITF inh 68.6 | MITF confirm inactive | AS interf ctr inactive
CN1CCC(N2CCCC(C(=O)c3ccc(Cl)cc3)C2)CC1 (configuration not stated)	none
CN1CCN(CC(=O)Nc2ccc(Br)cc2C(=O)c2ccccc2)CC1	none
COc1ccccc1N1CCN(Cc2ccccc2C#N)CC1	MITF inh 54.7 | MITF confirm inactive | AS interf ctr inactive
C=CCNC(=O)CN1C2CCC1CC(O)(c1ccccn1)C2 (configuration not stated)	none
COc1ccc(CN2CCN(c3ccccc3F)CC2)cc1OC	MITF inh 52.3 | MITF confirm inactive | AS interf ctr inactive
CCCCOc1ccc(CN2CCN(CCO)CC2)cc1	none
Cc1noc(C)c1CC(=O)N1CCCC(N2CCOCC2)C1 (configuration not stated)	none
Clc1ccc(CN2CCN(Cc3ccccc3Cl)CC2)cc1	MITF inh 78.5 | MITF confirm inactive | AS interf ctr inactive
CN1CCN(Cc2cc(F)ccc2F)CC1	MITF inh 68.8 | MITF confirm inactive | AS interf ctr inactive
O=c1c2ccccc2nc(CBr)n1-c1ccccc1Cl	none
Brc1cccc(CN2CCN(Cc3cccc(Br)c3)CC2)c1	MITF inh 76.7 | MITF confirm inactive | AS interf ctr inactive
COc1cccc(CN2CCN(C)C(CCO)C2)c1OC (configuration not stated)	none
CCn1c2ccccc2c2cc(CN3CCN(C(=O)COc4ccccc4)CC3)ccc21	none
CCC(CC)N1CCN(Cc2ccc(OC)cc2)CC1	MITF inh 54.2 | MITF confirm inactive | AS interf ctr inactive
COc1cccc(CN2CCN(Cc3ccccc3)CC2)c1OC	MITF inh 68.6 | MITF confirm inactive | AS interf ctr inactive
CCN1CCN(Cc2cc(F)ccc2F)CC1	MITF inh 61.9 | MITF confirm inactive | AS interf ctr inactive
CC(C)CC(=O)Nc1ccc(C#N)c(Cl)c1	none
CCOc1cc(CN2CCN(C(C)C)CC2)ccc1OC	MITF inh 54.7 | MITF confirm inactive | AS interf ctr inactive
CCC(C)N1CCN(Cc2ccc([N+](=O)[O-])cc2)CC1 (configuration not stated)	none
COc1ccc(CN2CCN(C)CC2)cc1C	none
CCc1nc2ccccc2c(=O)n1-c1ccccc1C	none
Brc1cccc(CN2CCN(Cc3ccc4c(c3)OCO4)CC2)c1	MITF inh 64.3 | MITF confirm inactive | AS interf ctr inactive
CCC(C)N1CCN(Cc2cccc(OC)c2OC)CC1 (configuration not stated)	MITF inh 78.2 | MITF confirm inactive | AS interf ctr inactive
C1CCC(N2CCN(C3CC4CCC3C4)CC2)C1 (configuration not stated)	MITF inh 67.2 | MITF confirm inactive | AS interf ctr inactive
CCC(C)N1CCN(Cc2ccccc2F)CC1 (configuration not stated)	MITF inh 75.1 | MITF confirm inactive | AS interf ctr inactive
O=c1c2ccccc2nc(/C=C/c2ccc([N+](=O)[O-])cc2)n1-c1ccc(Br)cc1	none
Cc1cccc(OP(N)(=O)Oc2cccc(C)c2)c1	none
O=C(Cc1ccc([N+](=O)[O-])cc1)N1CCN(C2CCCCC2)CC1	none
CC(C)N1CCN(Cc2ccccc2Br)CC1	MITF inh 51.1 | MITF confirm inactive | AS interf ctr inactive
